Experimental data published in the supplement of paper PMC6609913.
Structures can show the parent of a compound that is named as a salt. ± gives the standard deviation of the averaged measurements. Whole data set: some 1,300 compounds, median “normalised cell viability” near 1, cut for the lowest 2% near 0.15. The sample as a whole holds a higher share of the lowest values than the screen did.

System: V-C8 + BRCA2 (BRCA2-proficient hamster cells)
Experiment: normalised cell viability (fraction of plate median); higher = more viable cells (less toxic)
Conditions: 5 µM
Procedure, shortened: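 Hamster V-C8 cells with and without restored BRCA2 were exposed in 96-well plates to library drugs at 5 μM for 3 days (screen 1) or 6 days (screen 2). Cell viability was scored by resazurin assay, then median-plate normalised, averaging triplicate wells.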

Compound `CC(C)NCC(O)c1ccc2ccccc2c1` (stereo not drawn) [Pronethalol hydrochloride] has a normalised cell viability (treatment time: 3 days) of 0.972 ± 0.037 and a normalised cell viability (treatment time: 6 days) of 0.995 ± 0.041.

Compound `CN(C)CCN(Cc1cccs1)c1ccccn1` [Methapyrilene hydrochloride] has a normalised cell viability (treatment time: 3 days) of 1.12 ± 0.021 and a normalised cell viability (treatment time: 6 days) of 1.04 ± 0.042.

Compound `Nc1ccc(S(=O)(=O)Nc2ncccn2)cc1` [Sulfadiazine] has a normalised cell viability (treatment time: 3 days) of 1.01 ± 0.068 and a normalised cell viability (treatment time: 6 days) of 1.024 ± 0.0048.

In the case of `CC(C)Cn1cnc2c(N)nc3ccccc3c21` [Imiquimod], the normalised cell viability (treatment time: 3 days) is reported as 1.02 ± 0.042 and the normalised cell viability (treatment time: 6 days) is reported as 1.019 ± 0.0077.

`CCN(CC)C(=O)/C(C#N)=C/c1cc(O)c(O)c([N+](=O)[O-])c1` [Entacapone] gave a normalised cell viability (treatment time: 3 days) of 0.944 ± 0.013 and a normalised cell viability (treatment time: 6 days) of 1.03 ± 0.03.

`CCCOc1ccc2[nH]c(NC(=O)OC)nc2c1` [Oxibendazol] showed a normalised cell viability (treatment time: 3 days) of 0.18 ± 0.0021 and a normalised cell viability (treatment time: 6 days) of 0.194 ± 0.0035.

`CCOC(=O)[N-]c1c[n+](N2CCOCC2)no1` [Molsidomine] showed a normalised cell viability (treatment time: 3 days) of 1.04 ± 0.05 and a normalised cell viability (treatment time: 6 days) of 1.1 ± 0.028.

With `CN1CCN(CCCN2c3ccccc3Sc3ccc(S(=O)(=O)N(C)C)cc32)CC1` [Thioproperazine dimesylate] the normalised cell viability (treatment time: 3 days) was 0.884 ± 0.11 and the normalised cell viability (treatment time: 6 days) was 0.834 ± 0.039.

Work on `CCCCCNC(=N)N/N=C/c1c[nH]c2ccc(OC)cc12` [Tegaserod maleate] yielded a normalised cell viability (treatment time: 3 days) of 0.1362 ± 0.0013 and a normalised cell viability (treatment time: 6 days) of 0.155 ± 0.022.

For `Cc1onc(-c2c(F)cccc2Cl)c1C(=O)N[C@@H]1C(=O)N2[C@@H]1SC(C)(C)[C@@H]2C(=O)O` [Flucloxacillin sodium], the normalised cell viability (treatment time: 3 days) was 1.02 ± 0.065 and the normalised cell viability (treatment time: 6 days) was 0.984 ± 0.016.

`CN1C(C(=O)Nc2ccccn2)=C(O)c2ccccc2S1(=O)=O` [Piroxicam] gave a normalised cell viability (treatment time: 3 days) of 1.02 ± 0.032 and a normalised cell viability (treatment time: 6 days) of 1.05 ± 0.015.

Work on `CC(=O)Nc1ccc(CC(=O)O)cc1` [Actarit] yielded a normalised cell viability (treatment time: 3 days) of 1.038 ± 0.0059 and a normalised cell viability (treatment time: 6 days) of 1.07 ± 0.12.

Compound `NC(=O)c1cnccn1` [Pyrazinamide] has a normalised cell viability (treatment time: 3 days) of 1.14 ± 0.039 and a normalised cell viability (treatment time: 6 days) of 1.02 ± 0.043.

`NC(=O)c1cc[n+](CC2=C(C(=O)[O-])N3C(=O)[C@@H](NC(=O)[C@@H](c4ccccc4)S(=O)(=O)O)[C@H]3SC2)cc1` [Cefsulodin sodium salt] was tested, and the normalised cell viability (treatment time: 3 days) was 0.981 ± 0.043 and the normalised cell viability (treatment time: 6 days) was 1.06 ± 0.048.

`CO[C@@]1(NC(=O)CSCC#N)C(=O)N2C(C(=O)O)=C(CSc3nnnn3C)CS[C@@H]21` [Cefmetazole sodium salt] showed a normalised cell viability (treatment time: 3 days) of 0.959 ± 0.029 and a normalised cell viability (treatment time: 6 days) of 0.98 ± 0.072.

`COc1cccc2c1C(=O)c1c(O)c3c(c(O)c1C2=O)C[C@@](O)(C(=O)CO)C[C@@H]3O[C@H]1C[C@H](N)[C@H](O)[C@H](C)O1` [Doxorubicin hydrochloride] was tested, and the normalised cell viability (treatment time: 3 days) was 0.12 ± 0.0088 and the normalised cell viability (treatment time: 6 days) was 0.122 ± 0.0099.

In the case of `COc1cccc2c1C(=O)c1c(O)c3c(c(O)c1C2=O)C[C@@](O)(C(C)=O)C[C@@H]3O[C@H]1C[C@H](N)[C@H](O)[C@H](C)O1` [Daunorubicin hydrochloride], the normalised cell viability (treatment time: 3 days) is reported as 0.136 ± 0.0082 and the normalised cell viability (treatment time: 6 days) is reported as 0.128 ± 0.015.

`CCOCCn1c(N2CCCN(C)CC2)nc2ccccc21` [Emedastine] gave a normalised cell viability (treatment time: 3 days) of 1.07 ± 0.11 and a normalised cell viability (treatment time: 6 days) of 1.06 ± 0.032.

`CCOC(=O)[C@H](CCc1ccccc1)N[C@H]1CCc2ccccc2N(CC(=O)O)C1=O` [Benazepril HCl] was tested, and the normalised cell viability (treatment time: 3 days) was 1.03 ± 0.018 and the normalised cell viability (treatment time: 6 days) was 1.07 ± 0.029.

For `CC(=O)N(CC(O)CN(C(C)=O)c1c(I)c(C(=O)NCC(O)CO)c(I)c(C(=O)NCC(O)CO)c1I)c1c(I)c(C(=O)NCC(O)CO)c(I)c(C(=O)NCC(O)CO)c1I` (centres undefined) [Iodixanol], the normalised cell viability (treatment time: 3 days) was 0.975 ± 0.053 and the normalised cell viability (treatment time: 6 days) was 1 ± 0.059.

For `CCCCN1CCCCC1C(=O)Nc1c(C)cccc1C` (stereo not drawn) [Bupivacaine hydrochloride], the normalised cell viability (treatment time: 3 days) was 0.962 ± 0.049 and the normalised cell viability (treatment time: 6 days) was 1.03 ± 0.038.

`Cc1onc(-c2ccccc2)c1C(=O)N[C@@H]1C(=O)N2[C@@H]1SC(C)(C)[C@@H]2C(=O)O` [Oxacillin sodium] showed a normalised cell viability (treatment time: 3 days) of 1.04 ± 0.042 and a normalised cell viability (treatment time: 6 days) of 0.989 ± 0.025.
